From PubChem BioAssay (NCI) come the findings set out here.

This is part of a sample that, as a whole, favours compounds with a hit. Of some 83,000 tested, about 20% had one in any assay.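 The test compound was applied at a single concentration to cells in 96-well plates for 48 hours, and percent growth was recorded.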 Unmarked numbers belong to inactive results. Calls of active or inactive are those of the source. Rule for the calls: active = growth percent below 10; inactive = the rest.

What all share (assay): NCI-60 one-dose screen, 48 h (100 = growth as untreated, 0 = no growth, -100 = all killed)
Assay [1] relates to BT-549 breast. Conditions: 10 µM.
Assay [2] concerns MDA-MB-435 melanoma. As to conditions: 10 µM.
Assay [3] concerns SW-620 colon. As to conditions: 10 µM.
Assay [4] relates to MCF7 breast. Conditions: 10 µM unless noted.
Assay [5] concerns HCT-116 colon. Conditions: 10 µM.
Assay [6] concerns HCC-2998 colon. Conditions: 10 µM.
Assay [7] has as its system KM12 colon. As to conditions: 10 µM.

In the case of `CCS(=O)(=O)CCCl`, the growth in assay [1] was 95.9%; in assay [2], 104%; in assay [3] it was 102%; in assay [4] it was 76.8%; in assay [5] it was 98.7%; in assay [6], 125%. Further, the growth in assay [7] was 99.1%.
For the compound `COc1nc(N)nc2c1ncn2C1OC(CO)CC1O` (stereo unspecified), the growth was 94.3% in assay [1]; 105% in assay [2]; 108% in assay [3]; 100% in assay [4]; 98.8% in assay [5]; 105% in assay [6]. Besides, the growth in assay [7] is 103%.
For `CCCCNC(=O)C(=O)NCCCC`, the growth in assay [1] is 98.8%; in assay [2], 104%; in assay [3], 104%; in assay [4] it was 94.1%; in assay [5], 104%; in assay [6], 114%. Besides, in assay [7], the growth was 102%.
`CCCCCCCCCCCCCC(=O)Oc1ccc[nH]c1=O`: the growth in assay [1] is 94.4%; in assay [2] it was 113%; in assay [3], 101%; in assay [4], 95.8%; in assay [5], 94.6%; in assay [6], 109%. In assay [7], the growth was 92.7%.
In the case of `COc1cc2nc3cc([N+](=O)[O-])ccc3c(Cl)c2cc1OC`, the growth in assay [1] was 51.3%; in assay [2], 93.2%; in assay [3], 104%; in assay [4] it was 83%; in assay [5], 95.7%; in assay [6], 106%. Further, in assay [7], the growth was 110%.
Take `CS(=O)CC1=NC(=N)N=C1CS(C)=O` (stereo unspecified): the growth in assay [1] was 110%; in assay [2], 109%; in assay [3], 108%; in assay [4], 95%; in assay [5], 102%; in assay [6], 104%. Moreover, the growth in assay [7] is 108%.
Regarding `COc1ccccc1C1OC2=Nc3cc(C)c(C)cc3NC2C1=O` (stereo unspecified), the growth is 88.6% in assay [1]; 82.5% in assay [2]; 73.9% in assay [3]; 56.8% in assay [4]; 39.2% in assay [5]; 105% in assay [6]. Besides, the growth in assay [7] was 93%.
Regarding `Cc1ccc(CCCC(=O)O)c(C)c1`, the growth was 101% in assay [1]; 100% in assay [2]; 99.7% in assay [3]; 105% in assay [4]; 103% in assay [5]; 118% in assay [6]. Moreover, the growth in assay [7] is 107%.
Take `CC1(C)S(=O)(=O)OCCOS1(=O)=O`: the growth was 100% in assay [1]; 103% in assay [2]; 101% in assay [3]; 97.1% in assay [4]; 94.6% in assay [5]; 113% in assay [6]. The growth in assay [7] was 106%.
Take `CCOC(=O)c1cc(/C=C/c2ccc(Cl)cc2Cl)on1`: the growth in assay [1] was 26.3%; in assay [2], 66.8%; in assay [3], -13.6% (active); in assay [4] it was 0.711% (active); in assay [5] it was -86.6% (active); in assay [6], 82%. For the same compound, the growth in assay [7] was -29.7% (active).
With `CC(=O)C1CCCCC1`, the growth in assay [1] is 99.9%; in assay [2] it was 104%; in assay [3], 100%; in assay [4] it was 97.9%; in assay [5], 102%; in assay [6], 103%. In assay [7], the growth is 100%.
Turning to `Cc1ccc(/C=C2\SC(=S)N(c3ccc(F)cc3)C2=O)o1`, the growth in assay [1] was 112%; in assay [2] it was 77.4%; in assay [3], 93.3%; in assay [4] it was 71.1%; in assay [5] it was 64.5%; in assay [6], 118%. Besides, the growth in assay [7] was 78.2%.
For `COc1ccc(C(=O)C(Br)C(Br)C(=O)O)cc1` (stereo unspecified), the growth was 99.5% in assay [1]; 108% in assay [2]; 113% in assay [3]; 91.1% in assay [4]; 94.9% in assay [5]; 113% in assay [6]. Besides, the growth in assay [7] was 111%.
In the case of `COc1ccccc1NC(=O)c1cc2cc(Br)ccc2cc1O`, the growth was 18.8% in assay [1]; 10.2% in assay [2]; 10.9% in assay [3]; -2.37% (active) in assay [4]; 3.77% (active) in assay [5]; 20.1% in assay [6]. In addition, in assay [7], the growth is 9.92% (active).
For the compound `C#Cc1cccc(NC(=O)c2ccc(Cl)cc2Cl)c1`, the growth in assay [1] was 111%; in assay [2], 103%; in assay [3], 91.9%; in assay [4], 90.3%; in assay [5], 93.2%; in assay [6] it was 113%. For the same compound, in assay [7], the growth was 115%.
For the compound `CC1(C(N)=O)CCC(C(=O)O)C1(C)C` (stereo unspecified), the growth in assay [1] is 99.7%; in assay [2] it was 97.4%; in assay [3] it was 111%; in assay [4] it was 88.4%; in assay [5], 99.7%; in assay [6], 99.4%. For the same compound, the growth in assay [7] is 111%.
Take `COc1ccc(/C=C/c2cccc[n+]2C)cc1`: the growth in assay [1] was 89.8%; in assay [2], 100%; in assay [3], 79.9%; in assay [4], 96%; in assay [5], 106%; in assay [6], 83.6%. Also, the growth in assay [7] is 33%.
Take `O=C(Cc1nc2ccc([N+](=O)[O-])cc2nc1CC(=O)c1ccccc1)c1ccccc1`: the growth is 37.3% in assay [1]; 63.3% in assay [2]; 62.6% in assay [3]; 30.1% in assay [4]; 34.8% in assay [5]; 89% in assay [6]. Further, the growth in assay [7] was 39.4%.
Consider `O=C(O)CCCCNC(=O)c1ccccc1`, for which the growth is 103% in assay [1]; 113% in assay [2]; 107% in assay [3]; 101% in assay [4]; 101% in assay [5]; 94.3% in assay [6]. Also, in assay [7], the growth was 99%.
Turning to `N#CC(=Nc1cccc(F)c1)C1=C(O)c2ccccc2C1=O`, the growth is 89.2% in assay [1]; 99.4% in assay [2]; 95.4% in assay [3]; 83.2% in assay [4]; 97% in assay [5]; 101% in assay [6]. The growth in assay [7] is 102%.
For the compound `CCCCCCCCCCC1CO1` (stereo unspecified), the growth is 109% in assay [1]; 112% in assay [2]; 106% in assay [3]; 92.4% in assay [4]; 102% in assay [5]; 109% in assay [7].
As for `O=C1NC(=O)C2C(=O)NC(=O)C1C21CCc2ccccc21` (stereo unspecified), the growth was 106% in assay [1]; 112% in assay [2]; 101% in assay [3]; 93.1% in assay [4]; 96.7% in assay [5]; 115% in assay [6]. In addition, the growth in assay [7] was 105%.
For the compound `CCN(CC)CCNc1ccc(CO)c2sc3ccccc3c(=O)c12`, the growth is 70% in assay [1]; 38.1% in assay [2]; 29.5% in assay [3]; 23.7% in assay [5]; 40.6% in assay [6]; 42.5% in assay [7].
For `OCCN(CCO)C(=S)S`, the growth was 110% in assay [1]; 108% in assay [2]; 106% in assay [3]; 98.2% in assay [4]; 109% in assay [5]; 113% in assay [6]. In assay [7], the growth was 107%.
In the case of `N#CSc1cc(S(N)(=O)=O)ccc1N`, the growth in assay [1] was 98.6%; in assay [2], 120%; in assay [4], 94.5%; in assay [5] it was 102%; in assay [7], 107%.
On to `COc1cc(OC)c2ccc(=O)oc2c1`, for which the growth in assay [1] was 111%; in assay [2], 107%; in assay [3] it was 101%; in assay [4], 100%; in assay [5], 109%; in assay [6], 94.8%. Further, in assay [7], the growth is 98.9%.
As to `CC(C)(O)C#CC#CC(C)(C)O`, the growth in assay [1] was 93.7%; in assay [2], 103%; in assay [3] it was 104%; in assay [4], 101%; in assay [5], 96.5%; in assay [6] it was 96.4%. For the same compound, the growth in assay [7] is 108%.
`c1c(-c2cc(C3CC3)[nH]n2)n[nH]c1C1CC1`: the growth in assay [1] is 94%; in assay [2], 109%; in assay [4], 92.8%; in assay [5], 83.6%; in assay [7], 109%.
Consider `CCOC(=O)CCCS(C)(=O)=O`, for which the growth in assay [1] is 100%; in assay [2] it was 119%; in assay [4], 92.6%; in assay [5], 110%; in assay [6], 91%; in assay [7], 108%.
Consider `O=C1N(C[P+](c2ccccc2)(c2ccccc2)c2ccccc2)CCCN1C[P+](c1ccccc1)(c1ccccc1)c1ccccc1`, for which the growth was 103% in assay [1]; 105% in assay [2]; 109% in assay [3]; 98.7% in assay [4]; 97% in assay [5]; 111% in assay [7].
For the compound `CNc1nc(NC)c2cn[nH]c2n1`, the growth is 103% in assay [1]; 111% in assay [2]; 97.3% in assay [4]; 99.4% in assay [5]; 100% in assay [6]; 105% in assay [7].
Regarding `CC(C)OC(C(=O)O)c1ccccc1` (stereo unspecified), the growth is 100% in assay [1]; 115% in assay [2]; 93% in assay [4]; 101% in assay [5]; 105% in assay [7].
In the case of `CC(=O)CC(=O)N(C)C`, the growth in assay [1] was 99.5%; in assay [2] it was 98.2%; in assay [3] it was 101%; in assay [4], 94.8%; in assay [5] it was 95.6%; in assay [7] it was 102%.
Consider `O=c1c2ccccc2c(Br)c(Br)c2ccccc12`, for which the growth was 82.4% in assay [1]; 77.6% in assay [2]; 29.8% in assay [3]; 101% in assay [4]; 17.8% in assay [5]; 103% in assay [6]. Also, in assay [7], the growth is 105%.
For `Cc1ncc(C#N)c(N)n1`, the growth in assay [1] was 94.4%; in assay [2], 90.2%; in assay [3] it was 99.9%; in assay [4], 99.7%; in assay [5], 96.7%; in assay [6], 102%. Moreover, in assay [7], the growth is 104%.
In the case of `COC(=O)c1[nH]c(=O)c(C#N)c(C(=O)OC)c1C(=O)c1ccccc1`, the growth is 110% in assay [1]; 99.9% in assay [2]; 102% in assay [3]; 68.9% in assay [4]; 99.3% in assay [5]; 102% in assay [7].
Regarding `O=[N+]([O-])c1cccc(C(F)(F)F)c1`, the growth in assay [1] was 103%; in assay [2], 107%; in assay [3], 92.6%; in assay [4], 85.4%; in assay [5], 99.1%; in assay [7] it was 119%.
As to `O=C(c1ccccc1)C1CCC1`, the growth in assay [2] was 112%; in assay [3], 103%; in assay [4], 71.5%; in assay [5], 106%; in assay [6], 100%; in assay [7], 105%.
